MITF primary = human MITF inhibition, primary screen. O75030. AID 1259374. hit rate 0.91% among 650,000. inhibition, % at 2.6 µM. AlphaScreen MITF homodimerization, bead proximity signal; in the data active = inhibition above about 50%;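 note: 0% = vehicle wells with protein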
FBW7 act = human FBW7 E3 ligase activation, primary screen. AID 1259310. normalized activity (activation), % at 26.1 µM. hit rate 0.13% among 650,000. AlphaScreen FBW7–phospho-cyclin E peptide binding, activator screen; in the data active = normalized activity above about 1.9%;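 note: purified mutant Fbw7 with reduced substrate affinity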
GPR151 activ = activators of human GPR151; activation, % at 11.2 µM; hit rate 1% among 650,000; AID 1508602; Q8TDV0; PathHunter beta-arrestin GPR151 cells, luminescence; in the data active = activation above about 4.9%;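 note: 0% = median of compound wells and 100% = cells with positive control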
TEAD-YAP block = TEAD-YAP interaction inhibition; inhibition, % at 9.12 µM; HEK-TIYL cells, TEAD-Gal4/YAP UAS-luciferase luminescence; hit rate 1.4% among 640,000; in the data active = inhibition above about 32%;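 note: 0% = median of test compound wells and 100% = reference inhibitor wells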
GPR151 confirm = confirmation of human GPR151 activators. shares compounds with GPR151 activ. GPR151 PathHunter beta-arrestin cells, luminescence, 90 min; % of EA-reagent control over plate median. activation, % at 11.2 µM. 6,700 tested, under 10 active. AID 1508609;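 active = mean percent activation across replicates above the confirmation screen cutoff of 4.91%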
GPR119 ag = GPR119 activation, counter-screen for GPR151 activators. hit rate 0.3% among 6,700. AID 1508611. shares compounds with GPR151 activ. GPR119 PathHunter beta-arrestin cells, luminescence, 90 min; 0 = compound-well median, 100 = enzyme-acceptor control. activation, % at 11.2 µM;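 active = mean percent activation in the counterscreen above 29.09%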;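 note: counterscreen on off-target GPR119 to flag nonselective hits from the GPR151 activator screen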
Target sequence (Q8TDV5 whole entry, looked up): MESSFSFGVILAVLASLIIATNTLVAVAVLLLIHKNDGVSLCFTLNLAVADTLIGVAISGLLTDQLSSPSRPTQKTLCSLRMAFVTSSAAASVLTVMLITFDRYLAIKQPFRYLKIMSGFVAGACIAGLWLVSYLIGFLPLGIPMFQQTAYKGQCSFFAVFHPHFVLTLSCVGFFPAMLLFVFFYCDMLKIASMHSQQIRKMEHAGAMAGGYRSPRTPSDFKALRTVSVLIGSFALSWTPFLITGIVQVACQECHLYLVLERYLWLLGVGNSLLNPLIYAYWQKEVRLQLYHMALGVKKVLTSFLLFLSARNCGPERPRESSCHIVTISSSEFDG
Numbers without * were called inactive; ! = a repeat was not active. Most compounds without a hit are left out; they make up all but 3.5% or so of the library.

What do the screens show for `CCN(CC)S(=O)(=O)c1ccc2c(c1)c(=O)c(C(=O)N(C)CCC#N)cn2C`?
MITF primary: 7; FBW7 act: 0; GPR151 activ: 6.1*; TEAD-YAP block: -18; GPR151 confirm: 0; GPR119 ag: -3

What do the screens show for `Cc1nnc2n1NC(c1ccc(Cl)cc1)C(C(=O)N(C(C)C)C(C)C)S2` (stereo not given)?
MITF primary: 2; FBW7 act: 0; GPR151 activ: -1; TEAD-YAP block: 0

What do the screens show for `CCC(=O)Nc1ccccc1N1CCCC1`?
MITF primary: 4; FBW7 act: 0; GPR151 activ: 2; TEAD-YAP block: 5

What do the screens show for `CSc1nc2sccn2c(=O)c1C(=O)NC1CCC(O)CC1` (stereo not given)?
MITF primary: -5; FBW7 act: 0; GPR151 activ: 6.8*; TEAD-YAP block: 3; GPR151 confirm: 0; GPR119 ag: 9

How did CCOC(=O)C1=C(C)NC2=C(C(=O)CC(c3ccc(Cl)cc3)C2)C1c1cccc(OC)c1OC (stereo not given) do in these assays?
MITF primary: 6; FBW7 act: 1; GPR151 activ: 21*; TEAD-YAP block: 7; GPR151 confirm: -1; GPR119 ag: -8

How did COc1ccc(/C=N/NC(=O)COc2ccc(F)cc2)c(OC)c1OC do in these assays?
MITF primary: -14; FBW7 act: 0; GPR151 activ: 0; TEAD-YAP block: -9

How did CCN(CC)CCCNC(=O)c1sc2ncn(CC(=O)N3CCCCC3C)c(=O)c2c1C (stereo not given) do in these assays?
MITF primary: 2; FBW7 act: 0; GPR151 activ: 0; TEAD-YAP block: -5

How did COc1ccc(-c2noc(COc3ccc4c(c3)OCO4)n2)cc1 do in these assays?
MITF primary: 9; FBW7 act: 1; GPR151 activ: 5.1*; TEAD-YAP block: 3; GPR151 confirm: 0; GPR119 ag: -1

Results for COc1cccc(NC(=O)c2ccc(-c3cccc(OC)c3)nc2N2CCOCC2)c1 ?
MITF primary: 15; FBW7 act: 0; GPR151 activ: 1; TEAD-YAP block: -13

Results for CCCOc1ccc(C(=O)Nc2sc3c(c2C(=O)OCC)CCCC3)cc1 ?
MITF primary: 9; FBW7 act: 1; GPR151 activ: 7.4*; TEAD-YAP block: -2; GPR151 confirm: 0; GPR119 ag: 8

How did COc1ccc(-c2noc(CNC(=O)C(Cl)(Cl)Cl)n2)cc1 do in these assays?
MITF primary: -28; FBW7 act: 0; GPR151 activ: 8.0*; TEAD-YAP block: -28; GPR151 confirm: -1; GPR119 ag: -6

Results for COc1ccc2c(c1)O[C@H](c1ccc3c(c1)OCO3)C(OC(=O)N[C@H]1CCCc3ccccc31)C2=O (stereo not given in full) ?
MITF primary: -21; FBW7 act: 0; GPR151 activ: 5.3*; GPR151 confirm: 0; GPR119 ag: 5

Results for CCCCCn1c(=O)c2c(nc3n(Cc4ccc(OC)cc4)c(C)cn23)n(C)c1=O ?
MITF primary: 1; FBW7 act: 0; GPR151 activ: 4.9*; TEAD-YAP block: 7; GPR151 confirm: -1; GPR119 ag: -7

How did CCc1ccccc1NC(=O)CCC(=O)OCC(=O)c1ccc([N+](=O)[O-])cc1 do in these assays?
MITF primary: 23; FBW7 act: 0; GPR151 activ: 1; TEAD-YAP block: 5

Results for COc1ccccc1C(=O)Nc1nnc(S(=O)(=O)N2CCOCC2)s1 ?
MITF primary: -2; FBW7 act: 0; GPR151 activ: 7.9*; TEAD-YAP block: -7; GPR151 confirm: 1; GPR119 ag: 4

Results for Cc1ccc(N=Cc2ccccc2O)cc1C#N ?
MITF primary: 10; FBW7 act: 0; GPR151 activ: 5.6*; TEAD-YAP block: 11; GPR151 confirm: 0; GPR119 ag: 10

How did Cc1ccc(CN2CCN(CC3CC=CCC3)CC2)cc1 (stereo not given) do in these assays?
MITF primary: 22; FBW7 act: 0; GPR151 activ: 0; TEAD-YAP block: 3

What do the screens show for `C=CCNC(=S)Nc1nc2ccccc2s1`?
MITF primary: 2; FBW7 act: 0; GPR151 activ: 2; TEAD-YAP block: -3

What do the screens show for `COc1ccc(Cn2c(O)c(C=Nc3ccc(OC)cc3OC)c3ccccc3c2=O)cc1`?
MITF primary: -8; FBW7 act: 0; GPR151 activ: 7.0*; TEAD-YAP block: 4; GPR151 confirm: 2; GPR119 ag: -5

What do the screens show for `CC(C)(C)C(=O)Oc1ccc2c(c1)O/C(=C\c1ccncc1)C2=O`?
MITF primary: 6; FBW7 act: 0; GPR151 activ: 0; TEAD-YAP block: 4

What do the screens show for `COC(=O)C1=C(NC(=O)COc2ccc(Cl)cc2)CCS1`?
MITF primary: -4; FBW7 act: 0; GPR151 activ: 6.1*; TEAD-YAP block: 4; GPR151 confirm: -1; GPR119 ag: -1

What do the screens show for `O=C(CCC1(Cc2ccc3c(c2)OCO3)CCC(=O)N1)NCc1cnn(-c2ccccc2)n1` (stereo not given)?
MITF primary: 2; FBW7 act: 0; GPR151 activ: 7.1*; TEAD-YAP block: 10; GPR151 confirm: 1; GPR119 ag: 6

How did O=C(CCCOc1ccccc1)NNC(=O)c1ccccc1 do in these assays?
MITF primary: 1; FBW7 act: 0; GPR151 activ: 26*; TEAD-YAP block: 0; GPR151 confirm: 1; GPR119 ag: 11

How did CO[C@@H]1COC(=O)C/C=C/[C@H](C)[C@H](OC)COC(=O)[C@H](C)COC(=O)C/C=C/[C@@H]1C do in these assays?
MITF primary: -1; FBW7 act: 0; GPR151 activ: 5.1*; GPR151 confirm: 1; GPR119 ag: 6

How did COc1ccc(N=C2SC(CC(=O)Nc3ccc(OC)cc3OC)C(=O)N2C)cc1 (stereo not given) do in these assays?
MITF primary: -4; FBW7 act: 0; GPR151 activ: 6.6*; TEAD-YAP block: 0; GPR151 confirm: 4; GPR119 ag: 2

How did NS(=O)(=O)c1ccc(N/N=C2\CCc3ccccc32)c([N+](=O)[O-])c1 do in these assays?
MITF primary: 10; FBW7 act: 0; GPR151 activ: 7.5*; TEAD-YAP block: 0; GPR151 confirm: -1; GPR119 ag: -8

What do the screens show for `CC(=O)c1cccc(-c2nc(C)cc(NCCN3CCOCC3)n2)c1`?
MITF primary: -4; FBW7 act: 0; GPR151 activ: 11*; TEAD-YAP block: -15; GPR151 confirm: 1; GPR119 ag: -1

Results for O=C1CN(c2ccc(S(=O)(=O)N3CCCC3)cn2)CCN1 ?
MITF primary: -9; FBW7 act: 0; GPR151 activ: 1; TEAD-YAP block: 5

How did COc1cccc(NC(=O)CSc2nnc(-c3cccnc3)n2-c2ccccc2C)c1 do in these assays?
MITF primary: 11; FBW7 act: 0; GPR151 activ: 0; TEAD-YAP block: -2

Results for O=C(Nc1ccccc1)C1CCCN1C(=O)NC1CCCCC1 (stereo not given) ?
MITF primary: -8; FBW7 act: 0; GPR151 activ: 0; TEAD-YAP block: 0

How did Cc1ccsc1C(=O)N1CCC(N2CCC(C(=O)NCc3ccccn3)CC2)CC1 do in these assays?
MITF primary: 0; FBW7 act: 0; GPR151 activ: 3; TEAD-YAP block: -4
